PubChem BioAssay (EPA / NIEHS)
Results filed as inconclusive are left out. More than one record can exist for a structure, and the calls need not agree. Active and inactive are the calls of the source. Rule for the calls, unless noted: active = hit-call score of the fitted dose curve at least 0.9, where 1 is the maximum; inactive = score below 0.9.

How the values were obtained:
[1] = CCTE_Shafer_MEA_dev_firing_rate_mean: CCTE's Neural Network Formation Assay for Mean Firing Rate, Shafer Lab (AID 2284031);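 for AC50: curve fitted for loss of firing so AC50 reflects decreased mean firing rate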
Method in brief: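 Primary rat cortical neurons on 48-well MEA plates, exposed from plating day 0 with dosing renewed on DIV 5 and 9. Mean well firing rate over active electrodes, recorded days 5, 7, 9, 12, summarised as trapezoidal AUC.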

[2] = CCTE_Shafer_MEA_dev_per_burst_spike_percent: CCTE's Neural Network Formation Assay for Percent of Spikes in a Burst, Shafer Lab (AID 2284032);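 for AC50: fitted as a decrease in burst spike percentage below DMSO baseline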
Method in brief: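 Rat primary cortical neurons on 16-electrode MEA wells, dosed from plating day 0 for 12 days with renewal on DIV 5 and 9; spikes-in-bursts percentage averaged over bursting electrodes, collapsed as AUC across days 5, 7, 9, 12; loss direction versus DMSO.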

[3] = CCTE_Deisenroth_AIME_384WELL_CTox_Inactive: Cytotoxicity Assessment (CTOX) in CCTE's 384-well Estrogen Receptor Transactivation Assay without AIME metabolic competence (metabolism negative), Deisenroth Lab (AID 2284039; active = hit-call score of the fitted dose curve at least 0.9, where 1 is the maximum;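 note: cell viability via live-cell protease substrate cleaved to fluorescent probe; cells exposed 24 h to medium preincubated 2 h with alginate-water beads without S9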)
Method in brief: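 Fluorescent protease-substrate viability readout after 24 h exposure of VM7Luc4E2 cells to conditioned medium. Chemicals (0.002–200 uM) first sat 2 h over alginate-water beads, no S9. Data fitted bidirectionally, loss of signal meaning viability loss.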

[4] = CCTE_Shafer_MEA_dev_active_electrodes_number: CCTE's Neural Network Formation Assay for Number of Active Electrodes, Shafer Lab (AID 2284040; active = hit-call score of the fitted dose curve at least 0.9, where 1 is the maximum;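 for AC50: potency for loss of active electrodes versus DMSO so lower counts are hits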)
Method in brief: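 Primary rat cortical neurons on 16-electrode MEA wells, exposed from day 0 through day 12 with compound renewed at DIV 5 and 9 feeds. Active electrodes (mean firing ≥5 spikes/min) counted at DIV 5, 7, 9, 12; trapezoidal AUC across days, loss-of-signal versus DMSO.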

[5] = CCTE_Shafer_MEA_dev_burst_rate: CCTE's Neural Network Formation Assay for Burst Rate, Shafer Lab (AID 2284042);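 for AC50: potency for loss of burst rate below DMSO control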
Method in brief: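 Exposure ran continuously over 12 days of network development in rat cortical cultures, with compound refreshed during full media changes on DIV 5 and 9. Single-electrode bursts per recording time, well-mean over active electrodes, trapezoidal AUC across days 5–12, fitted downward relative to DMSO.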

[6] = CCTE_Shafer_MEA_dev_bursting_electrodes_number: CCTE's Neural Network Formation Assay for Number of Bursting Electrodes, Shafer Lab (AID 2284043; active = hit-call score of the fitted dose curve at least 0.9, where 1 is the maximum;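 for AC50: potency is for loss of bursting electrodes relative to DMSO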)
Method in brief: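 Primary rat cortical neurons were cultured on PEI-coated 48-well MEA plates (16 electrodes/well) and exposed from plating through day 12, with compound renewed at feeds on DIV 5 and 9. Electrodes bursting ≥1 per 2 min were counted on DIV 5, 7, 9, 12; trapezoidal AUC taken.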

[7] = CCTE_Shafer_MEA_dev_per_burst_interspike_interval: CCTE's Neural Network Formation Assay for Burst Interspike Interval, Shafer Lab (AID 2284044);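 note: mean spike spacing inside bursts as AUC over recordings on days 5 7 9 12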;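 for AC50: potency for a decrease of within-burst interspike interval below DMSO level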
Method in brief: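 Mean interspike interval within single-electrode bursts, averaged over bursting electrodes, from rat cortical cultures on MEA plates recorded on days 5, 7, 9 and 12. Continuous compound exposure from plating; trapezoidal AUC fitted downward relative to DMSO.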

[8] = CCTE_Shafer_MEA_dev_burst_duration_mean: CCTE's Neural Network Formation Assay for Mean Burst Duration, Shafer Lab (AID 2284045)
Method in brief: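 Primary rat cortical neurons on PEI-coated 16-electrode MEA wells, exposed from plating through day 12 with compound renewed at DIV 5 and 9; spontaneous activity recorded days 5, 7, 9, 12. Well-mean burst duration collapsed as trapezoidal AUC, fitted for loss versus DMSO.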

[9] = CCTE_Shafer_MEA_dev_interburst_interval_mean: CCTE's Neural Network Formation Assay for Mean Interburst Interval, Shafer Lab (AID 2284046);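 note: well-mean interburst interval of bursting electrodes as AUC over four recording days; curve fitted for decrease in interburst interval relative to DMSO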
Method in brief: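 Primary rat cortical neurons on PEI-coated 48-well MEA plates (laminin added with cells at plating) (16 electrodes/well), exposed from plating day 0 with renewal at DIV 5 and 9. Mean inter-burst interval averaged over bursting electrodes, AUC across days 5, 7, 9, 12; DMSO baseline.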

[10] = CCTE_Shafer_MEA_dev_inter_network_spike_interval_mean: CCTE's Neural Network Formation Assay for Mean Inter-network Spike Interval, Shafer Lab (AID 2284047);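 for AC50: potency for a decrease in mean inter-network spike interval below DMSO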
Method in brief: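 Mean time between consecutive network-spike peaks, recorded extracellularly (adaptive spike detection) on DIV 5, 7, 9 and 12, summarized as trapezoidal AUC. Rat cortical cultures on MEAs dosed continuously days 0–12, re-dosed at feeds; loss-of-signal fit relative to DMSO.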

[11] = CCTE_Shafer_MEA_dev_network_spike_number: CCTE's Neural Network Formation Assay for Number of Network Spikes, Shafer Lab (AID 2284048);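 note: synchronized bursts across electrodes counted on days 5 7 9 12 and integrated as AUC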;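 for AC50: fit as a loss of signal meaning fewer network spikes than DMSO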
Method in brief: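 Primary rat cortical neurons were seeded at 1.5 x 10^5 cells/well on PEI-coated 16-electrode MEA wells with laminin, exposed from plating day 0, compound renewed at DIV 5 and 9. Network spikes were recorded on days 5, 7, 9, 12 and summarized as trapezoidal AUC versus DMSO.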

[12] = CCTE_Shafer_MEA_dev_network_spike_peak: CCTE's Neural Network Formation Assay for Mean Number of Electrodes in Network Spike, Shafer Lab (AID 2284049);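 for AC50: fitted for loss of signal meaning fewer electrodes in network spikes than DMSO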
Method in brief: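 Continuous 12-day exposure of rat cortical cultures, starting at plating, on MEA plates. Endpoint: electrodes participating in network-spike peaks, AUC across DIV 5–12, DMSO as negative control.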

DIO2 (gene 1734) = test: CCTE_GLTED_hDIO2: CCTE's human Deiodinase 2 (DIO2) Inhibition Assay, Great Lakes Toxicology and Ecology Division (GLTED) Lab (AID 2284050; active = hit-call score of the fitted dose curve at least 0.9, where 1 is the maximum)
Method in brief: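 Cell-free human DIO2 incubated 3 h with chemical; liberated iodide quantified by Sandell-Kolthoff absorbance. Triplicate plates; loss of signal fitted vs DMSO.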

[13] = CCTE_Shafer_MEA_dev_spike_duration_mean: CCTE's Neural Network Formation Assay for Mean Spike Duration, Shafer Lab (AID 2284051);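 note: mean network spike duration pooled as area under curve over DIV 5 to 12 recordings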;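 for AC50: potency for a decrease in mean network spike duration versus DMSO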
Method in brief: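 Spontaneous activity was recorded on days 5, 7, 9 and 12 from rat cortical cultures grown on microelectrode arrays and dosed continuously from day 0, with media and compound renewed after the DIV 5 and 9 recordings. Network-spike duration was collapsed by area under the curve.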

[14] = CCTE_Shafer_MEA_dev_network_spike_duration_std: CCTE's Neural Network Formation Assay for Standard Deviation of Network Spike Duration, Shafer Lab (AID 2284052);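 note: hits are decreases in network spike duration SD versus DMSO vehicle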
Method in brief: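 Network spike duration variability was collapsed across recordings on days 5, 7, 9 and 12 by trapezoidal area-under-curve and fitted downward against DMSO. Cultures were rat cortical neurons on PEI-coated MEA plates, dosed continuously from plating, refed with compound DIV 5/9.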

[15] = CCTE_Shafer_MEA_dev_per_network_spike_spike_number_mean: CCTE's Neural Network Formation Assay for Mean Number of Spikes in a Network Spike, Shafer Lab (AID 2284053);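 for AC50: fitted as decrease in spikes per network spike relative to DMSO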
Method in brief: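 Mean spike count within each network spike, taken in a 0.05 s window at its peak, was recorded on days 5, 7, 9 and 12 and integrated as trapezoidal area under the curve. Rat cortical cultures on MEA plates received continuous compound from day 0, refreshed at medium changes on DIV 5 and 9.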

[16] = biological target: Estrogen receptor (Homo sapiens) (UniProt P03372); test: CCTE_Deisenroth_AIME_384WELL_LUC_Active: CCTE's 384-well Estrogen Receptor Transactivation Assay with AIME metabolic competence (ERTA luciferase; metabolism positive), Deisenroth Lab (AID 2284030; active = hit-call score of the fitted dose curve at least 0.9, where 1 is the maximum)
Estrogen receptor (Homo sapiens), sequence (P03372 whole entry, looked up): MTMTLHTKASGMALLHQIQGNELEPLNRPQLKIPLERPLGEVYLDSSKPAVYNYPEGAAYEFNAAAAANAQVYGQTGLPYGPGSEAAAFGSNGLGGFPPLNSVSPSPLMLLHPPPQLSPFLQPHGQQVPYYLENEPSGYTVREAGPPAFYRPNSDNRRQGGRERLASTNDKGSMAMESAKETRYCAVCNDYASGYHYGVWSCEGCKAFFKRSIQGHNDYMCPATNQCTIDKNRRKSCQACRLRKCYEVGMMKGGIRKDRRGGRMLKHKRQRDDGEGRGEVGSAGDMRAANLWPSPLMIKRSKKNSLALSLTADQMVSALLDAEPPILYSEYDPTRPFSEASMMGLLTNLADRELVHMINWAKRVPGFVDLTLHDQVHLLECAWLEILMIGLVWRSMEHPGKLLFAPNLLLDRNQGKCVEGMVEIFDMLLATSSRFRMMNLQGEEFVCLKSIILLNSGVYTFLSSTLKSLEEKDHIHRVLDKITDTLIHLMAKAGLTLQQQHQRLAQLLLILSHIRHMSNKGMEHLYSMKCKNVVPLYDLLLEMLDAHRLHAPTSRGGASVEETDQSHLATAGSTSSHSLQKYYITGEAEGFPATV
Method in brief: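 VM7Luc4E2 breast cells were given, for 24 hours, medium pre-incubated for 2 hours with parent chemical (0.002-200 uM, 10 concentrations) and alginate-encapsulated phenobarbital/beta-naphthoflavone-induced rat hepatic S9. Luciferase gain of signal was fitted against 17beta-estradiol; n=4 or more.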

[17] = CCTE_Deisenroth_AIME_384WELL_CTox_Active: Cytotoxicity Assessment (CTOX) in CCTE's 384-well Estrogen Receptor Transactivation Assay with AIME metabolic competence (metabolism positive), Deisenroth Lab (AID 2284037; active = hit-call score of the fitted dose curve at least 0.9, where 1 is the maximum;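 note: chemicals first conditioned 2 h by alginate-bound induced rat liver S9 before cells; activity means signal loss indicating cell death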)
Method in brief: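 VM7Luc4E2 breast cells received medium pre-incubated 2 h with chemical over alginate microspheres holding induced male Sprague Dawley rat liver S9; viability read 24 h later by protease-substrate fluorescence. Loss of signal, bidirectional fit, 0.002–200 uM.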

[18] = biological target: Estrogen receptor (Homo sapiens) (UniProt P03372); test: CCTE_Deisenroth_AIME_384WELL_LUC_Inactive: CCTE's 384-well Estrogen Receptor Transactivation Assay without AIME metabolic competence (ERTA luciferase; metabolism negative), Deisenroth Lab (AID 2284038; active = hit-call score of the fitted dose curve at least 0.9, where 1 is the maximum;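 note: hits raise estrogen receptor luciferase signal so potencies reflect agonists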)
Method in brief: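 Metabolism-negative mode: chemicals (10-point, 0.002–200 uM) held 2 h with alginate-water microspheres, then conditioned medium applied to VM7Luc4E2 cells for 24 h. Luciferase induction referenced to 17beta-estradiol.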

[19] = biological target: Estrogen receptor (Homo sapiens) (UniProt P03372); test: CCTE_Deisenroth_AIME_384WELL_LUC_Shift: CCTE's 384-well Estrogen Receptor Transactivation Assay with AIME metabolic competence data shift (ERTA luciferase; difference in metabolism positive and negative), Deisenroth Lab (AID 2284041);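 note: shift is response with S9 minus without S9 so positive means metabolism raised ER signal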
Method in brief: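 Here, parent compounds undergo 2 h phase I metabolism by PB/BNF-induced rat S9 before 24 h transactivation in VM7Luc4E2 cells; the curve models S9-positive minus S9-negative response over a 10-point series.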

Measured: AC50

Oc1cc(Cl)ccc1Oc1ccc(Cl)cc1Cl
inactive: [3] | [8] | [10] | [11]
active: [1] 10 µM | [2] 10.2 µM | [4] 9.79 µM | [5] 8.47 µM | [6] 9.29 µM | [7] 16 µM | [9] 15.6 µM | [12] 9.85 µM | DIO2 (gene 1734) 84 µM | [13] 10 µM | [14] 7.04 µM | [15] 9.32 µM

O=S(=O)(O)C(F)(F)C(F)(F)C(F)(F)C(F)(F)C(F)(F)C(F)(F)C(F)(F)C(F)(F)F
inactive: [1] | [2] | [4] | [5] | [6] | [7] | [8] | [9] | [10] | [11] | [12] | [13] | [14] | [15]
active: [2] 77.9 µM | [3] 100 µM | [4] 50 µM | [5] 3.81 µM | [6] 43.1 µM | [12] 50 µM | DIO2 (gene 1734) 95 µM [middle of 4 runs] | [13] 50 µM | [15] 50 µM

CNC(=O)Oc1cccc(N=CN(C)C)c1
inactive: [16] | [17] | [18] | [3] | [19]

CCOCN(C(=O)CCl)c1c(C)cccc1CC
inactive: [17] | [19]
active: DIO2 (gene 1734) 58.9 µM

CNC(=O)/C=C(\C)OP(=O)(OC)OC
inactive: [16] | [17] | [18] | [19]

CC1(c2ccc(Oc3ccccc3)cc2)OC(=O)N(Nc2ccccc2)C1=O (centres undefined)
inactive: [8]
active: [1] 8.59 µM | [2] 4.72 µM | [4] 4.84 µM | [5] 7.84 µM | [6] 4.99 µM | [7] 7.68 µM | [9] 4.55 µM | [10] 3.1 µM | [11] 3.39 µM | [12] 5.73 µM | [13] 3.17 µM | [14] 3.66 µM | [15] 4.26 µM

O=C(O)COc1ccc(Cl)cc1Cl
inactive: [1] | [2] | [3] | [5] | [7] | [8] | [9] | [10] | [11] | [13] | [14] | [15]
active: [4] 50 µM | [6] 30.9 µM | [12] 50 µM

Oc1ccc(Cl)cc1Cc1ccccc1
active: DIO2 (gene 1734) 132 µM

C[C@H]1[C@H](c2ccc(Cl)cc2)SC(=O)N1C(=O)NC1CCCCC1
inactive: [16] | [17] | [18] | [3] | [19]

N#Cc1c(Cl)c(Cl)c(Cl)c(C#N)c1Cl
active: DIO2 (gene 1734) 5.63 µM

CNC(=O)Oc1ccccc1OC(C)C
inactive: [16] | [18] | [19]

COP(=S)(OC)Oc1ccc([N+](=O)[O-])cc1
active: [4] 20.2 µM | [6] 15 µM | [12] 23.4 µM | [15] 24.6 µM
inactive: [1] | [2] | [5] | [7] | [8] | [9] | [10] | [11] | [13] | [14]

OCCOc1ccccc1
inactive: [17] | [3]
active: [16] 34 µM | [18] 43.5 µM | [19] 23.8 µM

COP(=O)(OC)OC=C(Cl)Cl
active: [1] 9.72 µM | [2] 4.26 µM | [4] 5.4 µM | [5] 1.16 µM | [6] 0.659 µM | [7] 10.1 µM | [9] 2.02 µM | [11] 0.983 µM | [12] 2.87 µM | [13] 1.45 µM | [14] 0.852 µM | [15] 1.94 µM
inactive: [16] | [1] | [2] | [17] | [18] | [4] | [19] | [5] | [6] | [7] | [8] | [9] | [10] | [11] | [12] | [13] | [14] | [15]

Clc1ccccc1-c1nnc(-c2ccccc2Cl)nn1
inactive: [16] | [17] | [18] | [3] | [19]

CCOC1Oc2ccc(OS(C)(=O)=O)cc2C1(C)C (centres undefined)
inactive: [18] | [19]
active: [17] 100 µM | [3] 100 µM

CCCN(CCC)c1c([N+](=O)[O-])cc(C(F)(F)F)cc1[N+](=O)[O-]
inactive: [16] | [18] | [19]

CC(C)(C)C(O)/C(=C\c1ccc(Cl)cc1Cl)n1cncn1 (centres undefined)
inactive: [19]
active: [17] 148 µM | [3] 144 µM
